These results are taken from PubChem BioAssay.

Values joined by “and” are separate entries in the source; they are usually repeats but may differ in a detail not shown here. Identical values can stand only once.

In the experiment the target is Neurogenic locus notch homolog protein 2 (Homo sapiens) (UniProt Q04721). Description: small molecules binding Notch2 protein – biochemical, small-molecule microarray, 635 nm fluorescence, stem cell growth factors, primary screen (AID 1073). Conditions: higher = more signal.
Sequence of Neurogenic locus notch homolog protein 2 (Homo sapiens) (Q04721 whole entry, looked up): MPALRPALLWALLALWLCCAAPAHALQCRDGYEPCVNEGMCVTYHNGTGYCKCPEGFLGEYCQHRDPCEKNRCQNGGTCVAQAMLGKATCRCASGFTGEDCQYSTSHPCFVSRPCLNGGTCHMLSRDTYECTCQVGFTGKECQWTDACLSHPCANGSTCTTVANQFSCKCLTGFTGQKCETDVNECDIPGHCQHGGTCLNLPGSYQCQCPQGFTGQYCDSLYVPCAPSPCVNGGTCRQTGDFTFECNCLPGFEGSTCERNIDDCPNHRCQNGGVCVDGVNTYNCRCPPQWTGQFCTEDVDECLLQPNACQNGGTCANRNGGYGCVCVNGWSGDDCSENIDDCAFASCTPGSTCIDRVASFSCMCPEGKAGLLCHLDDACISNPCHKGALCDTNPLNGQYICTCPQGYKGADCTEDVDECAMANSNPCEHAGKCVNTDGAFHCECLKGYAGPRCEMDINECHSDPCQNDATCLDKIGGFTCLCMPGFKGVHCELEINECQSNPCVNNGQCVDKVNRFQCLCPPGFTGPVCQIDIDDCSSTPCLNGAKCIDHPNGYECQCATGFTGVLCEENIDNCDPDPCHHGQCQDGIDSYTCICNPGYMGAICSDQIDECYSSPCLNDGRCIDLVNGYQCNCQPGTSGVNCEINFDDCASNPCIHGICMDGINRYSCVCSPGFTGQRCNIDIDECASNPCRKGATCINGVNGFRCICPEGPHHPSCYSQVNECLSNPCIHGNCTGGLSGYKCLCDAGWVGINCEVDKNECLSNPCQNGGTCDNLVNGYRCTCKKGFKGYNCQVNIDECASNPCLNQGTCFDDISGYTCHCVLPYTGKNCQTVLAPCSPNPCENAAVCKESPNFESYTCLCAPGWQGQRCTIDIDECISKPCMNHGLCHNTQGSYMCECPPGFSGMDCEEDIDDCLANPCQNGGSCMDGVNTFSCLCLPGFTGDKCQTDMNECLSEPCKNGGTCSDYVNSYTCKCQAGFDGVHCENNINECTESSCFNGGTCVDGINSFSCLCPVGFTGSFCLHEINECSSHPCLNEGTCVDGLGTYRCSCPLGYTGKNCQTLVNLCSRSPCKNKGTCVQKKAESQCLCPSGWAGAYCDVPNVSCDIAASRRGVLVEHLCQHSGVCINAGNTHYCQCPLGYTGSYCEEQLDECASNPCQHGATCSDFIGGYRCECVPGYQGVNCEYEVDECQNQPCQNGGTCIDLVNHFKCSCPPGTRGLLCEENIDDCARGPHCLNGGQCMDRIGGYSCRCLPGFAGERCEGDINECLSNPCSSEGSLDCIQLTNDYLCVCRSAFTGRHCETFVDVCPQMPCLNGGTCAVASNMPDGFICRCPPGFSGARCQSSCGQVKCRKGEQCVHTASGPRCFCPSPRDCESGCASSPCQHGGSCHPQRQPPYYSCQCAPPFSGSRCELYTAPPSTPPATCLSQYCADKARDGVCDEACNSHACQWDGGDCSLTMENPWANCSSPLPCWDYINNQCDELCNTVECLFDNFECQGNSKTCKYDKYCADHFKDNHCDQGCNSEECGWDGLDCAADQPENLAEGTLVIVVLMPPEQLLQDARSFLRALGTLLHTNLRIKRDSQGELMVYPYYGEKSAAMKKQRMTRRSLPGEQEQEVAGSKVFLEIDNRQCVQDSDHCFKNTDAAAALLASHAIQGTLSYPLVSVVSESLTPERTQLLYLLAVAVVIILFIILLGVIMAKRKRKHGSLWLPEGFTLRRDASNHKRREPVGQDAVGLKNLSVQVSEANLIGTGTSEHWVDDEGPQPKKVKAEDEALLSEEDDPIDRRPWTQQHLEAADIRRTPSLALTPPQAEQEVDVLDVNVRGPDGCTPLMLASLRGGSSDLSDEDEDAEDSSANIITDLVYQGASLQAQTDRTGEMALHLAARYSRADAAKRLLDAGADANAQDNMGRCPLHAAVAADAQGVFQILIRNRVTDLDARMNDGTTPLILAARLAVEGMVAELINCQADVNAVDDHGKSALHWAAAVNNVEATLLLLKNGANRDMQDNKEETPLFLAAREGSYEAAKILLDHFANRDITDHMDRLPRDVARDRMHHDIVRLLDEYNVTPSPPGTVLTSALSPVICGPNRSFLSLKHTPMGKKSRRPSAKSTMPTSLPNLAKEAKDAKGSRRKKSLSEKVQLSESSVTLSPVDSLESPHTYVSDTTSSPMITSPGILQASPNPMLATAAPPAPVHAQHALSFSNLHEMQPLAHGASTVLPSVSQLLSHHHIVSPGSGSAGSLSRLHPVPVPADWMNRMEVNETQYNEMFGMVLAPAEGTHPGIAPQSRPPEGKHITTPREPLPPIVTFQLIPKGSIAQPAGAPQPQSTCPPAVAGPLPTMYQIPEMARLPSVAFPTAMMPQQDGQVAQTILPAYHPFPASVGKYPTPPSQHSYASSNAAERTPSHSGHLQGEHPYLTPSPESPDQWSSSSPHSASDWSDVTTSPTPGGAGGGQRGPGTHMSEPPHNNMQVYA
With `CCCC=C(CCC)[C@@H](NP(=O)(c1ccccc1)c1ccccc1)c1ccccc1`, the composite z-score was 1.25.

Turning to `COC(=O)[C@H]1C(=O)c2ccccc2O[C@@](C(=O)OC)(c2ccccc2)[C@@H]1c1ccccc1`, the composite z-score was 0.343.

`C[C@@H]1Cc2c(cnc3c2CN(C)CC3)CO1` displayed a composite z-score of -0.163.

Turning to `COc1cc2c(cc1O)C(C)N(C)CC2` (configuration not stated), the composite z-score stood at 0.358.

Compound `CN1CCc2nc(CO)c(CO)cc2C1` returned a composite z-score of 0.528.

Take `COC(=O)C1(C)C=C2C(=C(C)C(=O)C2C)CN1` (configuration not stated): the composite z-score was -0.483.

On to `CC1N(P(=O)(c2ccccc2)c2ccccc2)CC(O)(c2ccccc2)CC12CC2` (configuration not stated), for which the composite z-score was 0.621 and 1.54.

With `OCc1ccc(C2=CC(c3cccs3)N(Cc3cccc(OC(F)(F)F)c3)CC2)cc1` (configuration not stated), the composite z-score is -0.515.

The compound `CN1CCC(c2ccc(CO)cc2)=CC1C1CC1` (configuration not stated) came in with a composite z-score of -0.616.

As to `COC(=O)[C@H]1[C@@H](O)[C@@]2(O)c3c(OC)cc(OC)cc3O[C@@]2(c2ccc(OC)cc2)[C@@H]1c1ccccc1`, the composite z-score came out at 0.514.

`CN1CCC(c2ccc(CO)cc2)=CC1c1cccs1` (configuration not stated): the composite z-score was -0.131.

Compound `COC(=O)[C@@]1(Cc2ccc(F)cc2)[C@H]2c3cc(C(=O)N(C)C)[nH]c3C[C@H]2CN1C(=O)c1ccccc1` showed a composite z-score of 1.35.

Compound `CCCc1cc2c(n1Cc1ccc(C)cc1)C(C)C1CN(C(=O)c3ccccc3)C(C)(C(=O)OC)C21` (configuration not stated) showed a composite z-score of 1.43.

On to `COc1cc2c(cc1O)C=[N+](C)CC2`, for which the composite z-score is -0.718.

Compound `CCCc1cc2c(n1Cc1ccco1)C(C)C1CN(C(=O)c3ccccc3)C(C)(C(=O)OC)C21` (configuration not stated) returned a composite z-score of 1.66.

`CCCC[C@@H]1C[C@H]1[C@@H](NP(=O)(c1ccccc1)c1ccccc1)c1ccc(Cl)cc1` yielded a composite z-score of -0.438.

With `COC(=O)[C@@]1(Cc2ccccc2)[C@H]2c3cc(C(=O)N(C)C)[nH]c3C[C@H]2CN1C(=O)c1ccccc1`, the composite z-score was 0.335.

The compound `CCCc1cc2c(n1Cc1cccc(Cl)c1)C(C)C1CN(C(=O)c3ccccc3)C(C)(C(=O)OC)C21` (configuration not stated) registered a composite z-score of 1.51.

The compound `COC(=O)[C@H]1[C@H](c2ccccc2)C(=O)[C@]2(O)c3ccccc3O[C@@]12c1ccccc1` displayed a composite z-score of 0.472.

As to `C[C@H]1O[C@H]2C3=C(C(=O)[C@@H]4O[C@@H]4[C@@H]3O)[C@@H]1[C@@H]1[C@@H](C)OC=C3[C@@H](O)[C@H]4O[C@H]4C(=O)[C@]312`, the composite z-score is -0.468.

In the case of `CCc1cc2c(nc1CC)CCN(CCC(C)=NOC)C2`, the composite z-score stood at 0.608.

Compound `O=P(c1ccccc1)(c1ccccc1)N1CC2(CC2)CC(O)(c2ccccc2)C1` (configuration not stated) registered a composite z-score of 1.65.

Consider `OCc1ccc(C2=CC(C3CC3)N(Cc3sc4ccccc4c3Cl)CC2)cc1` (configuration not stated), for which the composite z-score stood at 0.166.

The compound `C=C(CC1(C(C)NP(=O)(c2ccccc2)c2ccccc2)CC1)c1ccccc1` (configuration not stated) registered a composite z-score of 1.01.

Regarding `C=C(CC1(CNP(=O)(c2ccccc2)c2ccccc2)CC1)c1ccccc1`, the composite z-score was determined as 0.777.

In turn, `CCOC(=O)[C@H]1CC=C2C(=O)Oc3ccccc3[C@@H]21` came in with a composite z-score of -0.316.

With `CCOC(=O)[C@H]1CC=C2C(=O)Oc3ccc(Br)cc3[C@@H]21`, the composite z-score is -0.664.

As to `C[C@@H]1OC=C2[C@@H](O)[C@H]3O[C@H]3C(=O)[C@]23[C@H]1[C@H]1C2=C([C@@H](O)[C@H]4O[C@H]4C2=O)[C@@H]3O[C@@H]1C`, the composite z-score turned out to be 0.121.

`COC(=O)[C@@]1(Cc2ccccc2)[C@H]2c3cc(C(=O)N(C)C)n(C)c3C[C@H]2CN1C(=O)c1ccccc1` showed a composite z-score of 1.59.

On to `c1ccc(-c2cc3c(nc2-c2ccccc2)CCNC3)cc1`, for which the composite z-score was -0.634.

In the case of `COC(=O)NCC=Cc1nc(CCC=CC(=O)O[C@H]2CC3CC(=O)O[C@@H](C=CCC(C)C)C[C@@H]4CC[C@H](C)[C@@H](C[C@@H](OC)C[C@H](C2)O3)O4)co1`, the composite z-score was -0.896.

In turn, `CCCc1cc2c(n1CCO)C(C)C1CN(C(=O)c3ccccc3)C(C)(C(=O)OC)C21` (configuration not stated) gave a composite z-score of 1.66.
